This is part of a sample that, as a whole, favours compounds with a hit. Of some 83,000 tested, about 20% had one in any assay.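 Results are percent growth after 48 hours of single-concentration exposure. 100 means growth as in untreated cells, lower positive values show inhibition; negative values down to -100 show cell death.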 Values without a mark were called inactive. Active and inactive are the calls of the source. How the source made its calls: active means growth percent below 10; inactive means the rest.
Tested on: HL-60(TB) leukemia
Assay: NCI-60 one-dose screen, 48 h (100 = growth as untreated, 0 = no growth, -100 = all killed)
Conditions: 10 µM unless noted

Row | Structure (SMILES) | growth
1 | CSc1ccc(/C(=N/N=C(N)N)c2ccc(F)cc2)cc1 | -31.7% (active)
2 | c1ccc(-c2n(Cc3ccc4ccccc4c3)c3c4ccccc4c4ccccc4c3[n+]2Cc2ccc3ccccc3c2)cc1 | -61.4% (active)
3 | O=C(NCCCNc1cc(-c2cn(-c3ccccc3)nc2-c2cccc(O)c2)ccn1)Nc1cccc(C(F)(F)F)c1 | 24.7%
4 | CN1CCN(c2ccc(Nc3nc(NCCCNS(=O)(=O)c4ccc(C(F)(F)F)cc4)c4sccc4n3)cc2)CC1 | -47.4% (active)
5 | C#C[C@]1(O)CC[C@H]2[C@@H]3CC=C4c5sc(C6CCOCC6)nc5CC[C@]4(C)[C@H]3CC[C@@]21C | 56.7%
6 | CN1CCN(Cc2ccc(NC(=O)c3cncc(C#Cc4cnc5ccc(N)nn45)c3)cc2C(F)(F)F)CC1 | 2.82% (active)
7 | Cc1cc(NS(=O)(=O)c2ccc(-c3cnc(C4CC4)o3)cc2)ccc1I | 1.38% (active)
8 | Cc1cc(C)cc(NC2=C(Cl)C(=O)c3nc(C)ccc3C2=O)c1 | 34.5%
9 | CN1CCN(Cc2ccc(NC(=O)c3cncc(C#Cc4cnc5ccc(O[C@@H]6CCOC6)nn45)c3)cc2C(F)(F)F)CC1 | -48.8% (active)
10 | COc1ccc(/C=C/C(=O)c2cccc(NC(=O)CSc3nc4ccccc4c(=O)n3-c3ccccc3)c2)cc1OC | 98.9%
11 | Cc1nc(N)sc1-c1csc(Nc2ccc(C(F)(F)F)cc2)n1 | 27.9%
12 | O=[N+]([O-])c1ccc(-c2nnc(SCc3ccc(O)c4ncccc34)n2-c2ccccc2)cc1 | 32.5%
13 | Cc1[nH]nc2ncc(C#Cc3cncc(C(=O)Nc4ccc(CN5CCN(C)CC5)c(C(F)(F)F)c4)c3)cc12 | 13.6%
14 | O=S(=O)(Nc1ccc(-c2nc(-c3cccc(O)c3)c(-c3ccnc(Br)c3)[nH]2)cc1)c1ccccc1 | -9.12% (active)
15 | Cn1c(SC(C(=O)Nc2ccc(F)cc2)c2ccccc2)nc2ccccc2c1=O (configuration not stated) | 103%
16 | C#C[C@]1(O)CC[C@H]2[C@@H]3CC=C4c5sc(Nc6nc(C)cc(OC)n6)nc5CC[C@]4(C)[C@H]3CC[C@@]21C | 12.1%
17 | O=S1SC(c2ccccc2)=NN1c1cc(F)cc(F)c1 (configuration not stated) | 32.2%
18 | C#C[C@]1(O)CC[C@H]2[C@@H]3CC=C4c5sc(-c6cccc(O)c6)nc5CC[C@]4(C)[C@H]3CC[C@@]21C | -30.7% (active)
19 | COc1ccc(/C=N/NC(=O)c2c(N)nn(C)c2Nc2ccccc2)cc1Oc1ccccc1 | 100%
20 | Oc1ccc(CSc2nnc(-c3cnccn3)o2)c2cccnc12 | -11.5% (active)
21 | CN(C)c1ccc(-c2c(NC(C)(C)C)nc3c(OCCc4ccccc4)cccn23)cc1 | -32.7% (active)
22 | COc1ccc(C2CC(c3ccc(Nc4nc(NCCO)nc(Nc5ccc(Cl)cc5)n4)cc3)=Nc3c(N)nc(N)nc3N2)cc1 (configuration not stated) | 36.6%
23 | COc1cc(CNC(=O)/C=C/c2ccccc2)ccc1OCC(=O)NO | 121%
24 | CCCCCc1ccc(S(=O)(=O)N(C(C)=O)c2cccc(-c3csc(N(CCN4CCN(C)CC4)C(C)=O)n3)c2)cc1 | -52.8% (active)

Row | Structure (SMILES) | growth
25 | Nc1cc(-c2c[nH]c3ccc(Br)cc23)nc2cc(-c3c[nH]c4ccc(Br)cc34)nn12 | 9.1% (active)
26 | Cc1ccc(NC2=C(Cl)C(=O)c3nc(C)ccc3C2=O)c(C)c1 | -14.8% (active)
27 | Nc1nc(N)c2c(n1)NC(c1ccc(C(F)(F)F)cc1)CC(c1ccc(Nc3nc(NCCO)nc(N4CCOCC4)n3)cc1)=N2 (configuration not stated) | 21.4%
28 | CC1CC(=O)C2=C(C1)Nc1ccc(Br)cc1CC2c1c[nH]c2ccc(Br)cc12 (configuration not stated) | 21.2%
29 | Cc1cc2nc(C(Cl)Cl)nc(-c3ccc(S(=O)(=O)N(C)C)cc3)n2n1 | 0.868% (active)
30 | Cn1cc(-c2nnc(N)nc2-c2c[nH]c3ccc(Br)cc23)c2cc(Br)ccc21 | 90.8%
31 | c1cc(-c2nc3ccc4[nH]ncc4c3c3c2CCCC3)[nH]n1 | 80.8%
32 | N/C(=N\OC(=O)CSc1nc2ccccc2s1)c1ccc(Cl)cc1 | 108%
33 | COc1ccc(C2CC(c3cccc(OCCCCOc4cccc(C5=NN(C(C)=O)C(c6ccc(OC)cc6)C5)c4)c3)=NN2C(C)=O)cc1 (configuration not stated) | 46.2%
34 | CN1CCN(Cc2ccc(NC(=O)c3cncc(C#Cc4cnc5ccc(OCC(F)F)nn45)c3)cc2C(F)(F)F)CC1 | -52.2% (active)
35 | Cc1cn(-c2cc(NC(=O)c3cncc(C#Cc4cnc5ccc(O[C@@H]6CCOC6)nn45)c3)cc(C(F)(F)F)c2)cn1 | -32.6% (active)
36 | COc1ccc(/C=N/N=C(/c2ccccc2)c2ccc3nc(-c4ccc(Cl)cc4)[nH]c3c2)cc1 | 67.2%
37 | COc1cc(O)c2c(c1)[C@H]1O[C@@H]1C[C@H](O)[C@H](O)C(=O)/C=C\C[C@H](C)OC2=O | 0.185% (active)
38 | NCCNC(=O)c1cccc(COc2ccccc2NC(=O)c2cc(Cl)c(Cl)[nH]2)c1 | 88.9%
39 | O=S(=O)(Nc1cc(Cl)c(F)c(Cl)c1)c1ccc(-c2cnc(C3CC3)o2)cc1 | 14.1%
40 | CCOC(=O)/C(F)=C/C1CC1C1CCCCC1 (configuration not stated) | 98.7%
41 | Oc1ccc(CSc2nnc(-c3ccccc3)o2)c2cccnc12 | 7.7% (active)
42 | COc1cc2cc(Oc3ccc(NC(=O)Nc4cc(C(F)(F)F)cc(C(F)(F)F)c4)cc3)c(C)nc2cc1OCCN(C)C | 109%
43 | COc1ccc(NC2=C(Cl)C(=O)c3nc(C)ccc3C2=O)cc1OC | 9.95% (active)
44 | COc1ccc(N)cc1C(=O)Nc1cccc(-c2cc(=O)c3c(OC)c(OC)c(OC)cc3o2)c1 | 58.1%
45 | CCN(CC)S(=O)(=O)c1ccc(-c2nc(C(Cl)Cl)nc3cc(-c4ccc(F)cc4)nn23)cc1 | 4.64% (active)
46 | Fc1ccc2nc(-c3cnn4cccnc34)sc2c1 | 96.7%
47 | COc1c(N2CC3CCCNC3C2)c(F)cc2c(=O)c(C(=O)N/N=C/c3ccc(F)cc3)cn(C3CC3)c12 (configuration not stated) | 72.8%
48 | COc1ccc(N/N=C/c2c(-c3ccc(S(C)(=O)=O)cc3)nc3ccccn23)cc1 | 39.4%

Row | Structure (SMILES) | growth
49 | O=C(N/N=C/c1ccco1)c1[nH]c2ccc(Br)cc2c1-c1ccccc1 | -28.4% (active)
50 | O=C(Nc1ccc2c(ccn2Cc2ccccn2)c1)c1cnccn1 | 131%
51 | Cn1c(SCC(=O)c2ccc(F)cc2)nc2ccccc2c1=O | 97.9%
52 | Cc1ccc(C2CC(c3ccc(Nc4nc(NCCO)nc(Nc5ccc(Cl)cc5)n4)cc3)=Nc3c(N)nc(N)nc3N2)cc1 (configuration not stated) | 10.2%
53 | O=C1/C(=C/C=C/c2ccco2)SC(=S)N1C1CCCCC1 | 69.4%
54 | CCN(CC)c1ccc2c(c1)Oc1nc(N)c(C#N)c(N)c1C2Sc1ccc(C)cc1 (configuration not stated) | -24.4% (active)
55 | O=C1[C@H]2Cc3c([nH]c4ccccc34)[C@@H](c3ccc(Cl)cc3)N2C(=O)CN1C1CCN(Cc2ccccc2)CC1 | 12.9%
56 | N#Cc1c(-c2ccc(Cl)cc2)nc(SCc2ccc(F)cc2)nc1N1CCNCC1 | -34.8% (active)
57 | FC(F)(F)c1cc(Nc2cccc(Oc3ccc(NC4=NCCN4)nc3)c2)ccc1Cl | -52.5% (active)
58 | CC1OC(O[C@@H]2[C@H](O)C(CO)OC(O[C@H]3COC(O[C@H]4CC[C@]5(C)[C@H]6CC[C@]78OC[C@@]9(CC[C@](C)(C=O)C[C@H]97)C(=O)C[C@@]8(C)[C@]6(C)CC[C@H]5C4(C)C)[C@@H](O)[C@@H]3O)[C@H]2OC2OC[C@@H](O)[C@@H](O)[C@@H]2O)[C@@H](O)[C@@H](O)[C@H]1O (some centres not stated) | 101%
59 | C(=N\Nc1nc(N/N=C/c2ccc3c(c2)OCO3)nc(N2CCCCC2)n1)/c1ccc2c(c1)OCO2 | 60.4%
60 | O=C1[C@H]2Cc3c([nH]c4ccccc34)[C@H](c3ccc(Br)cc3)N2C(=O)CN1C1CCN(CC2CCCCC2)CC1 | 56.9%
61 | CS(=O)(=O)c1ccc2c(c1)c1c(n2S(=O)(=O)c2ccc(Cl)cc2)CCCC1 | 4.55% (active)
62 | COC(=O)[C@@]1(C)CC[C@]2(C)CC[C@]3(C)C(=CC(=O)[C@@H]4[C@@]5(C)Cc6c(n(CC#CCN7CCN(C)CC7)c7ccccc67)C(C)(C)[C@@H]5CC[C@]43C)[C@@H]2C1 | 3.4% (active)
63 | COc1ccc(CC(C)=C(c2ccc(OCCN3CCCC3)cc2)c2ccc(OCCN3CCCC3)cc2)cc1 | -64.2% (active)
64 | O=C(CN1CCN(c2cc(=O)n(-c3ccccc3)c3ccccc23)CC1)Nc1nc(-c2ccc(Cl)cc2)cs1 | 26.2%
65 | C#CCOc1cccc(-c2nc(N)nc(Nc3ccccc3SSc3ccccc3Nc3nc(N)nc(-c4cccc(OCC#C)c4)n3)n2)c1 | 23.7%
66 | COC(=O)C1(C)CCC[C@]2(C)[C@H]3C[C@H]4C(C(C)C)=C[C@]3(CC[C@@H]12)[C@H]1[C@@H]4[C@@H](OC(=O)c2ccco2)CC[C@@H]1OC(=O)c1ccco1 (some centres not stated) | 91.9%
67 | COC(=O)c1ccc(NC2=C/C(=N/S(=O)(=O)c3ccc(C(=O)O)cc3)c3ccccc3C2=O)cc1 | -15.9% (active)
68 | COc1ccc2[nH]cc(-c3csc4nc(-c5ccccc5)cn34)c2c1 | 13.9%
69 | CC1(C)CC[C@]2(C(=O)NCCCCCCN(CCCN)CCCN)CC[C@]3(C)C(=CC[C@@H]4[C@@]5(C)CC[C@H](O)C(C)(C)[C@@H]5CC[C@]43C)[C@@H]2C1 | 99.1%
70 | Nc1nc(-c2cccc([N+](=O)[O-])c2)c(N=Nc2ccc([N+](=O)[O-])cc2Cl)s1 | 6.8% (active)
71 | Clc1ccc2c(N/N=C/c3c[nH]c4ccccc34)ccnc2c1 | -34.7% (active)
72 | COc1cc([C@H]2OC[C@H]3[C@@H]2CO[C@@H]3c2ccc(O)c(OC)c2)ccc1O | 93.5%
